In the library only some 7.3% were active in any assay of this set; here they are far more common.
SMN2 splice enh – qHTS Assay for Enhancers of SMN2 Splice Variant Expression | HEK293 SMN2-luciferase splicing reporter, luminescence, 30-36 h | Potency, µM (titrated, usually from 46.1 µM), inactives show at the top dose activity change, positive = activation, usual class: activators | 210,000 compounds, 2.8% hits | AID 1458, 2008; note: % of control where 0% means no effect; nearly all actives have a fitted effect of over 55% in size
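HEK293 cells carry an SMN2 minigene-luciferase reporter in which exon 7 inclusion puts luciferase in frame. Cells were seeded at 2000 cells/well, attached for 10-12 hours, then exposed to compounds for 30-36 hours at 37C before ONE-Glo luminescence.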
ELG1 genotoxic – qHTS screen for small molecules that induce genotoxicity in human embryonic kidney (HEK293T) cells expressing luciferase-tagged ELG1 | 330,000 compounds, 1.3% hits | Potency, µM (doses to about 46 µM), for inactives: top-dose activity change, positive = activation, hits mostly activators | HEK293T ELG1-luciferase reporter, luminescence, 16 h | AID 504466, 2011; note: % of control where 0% means no effect; nearly all actives have a fitted effect of over 60% in size
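Quantitative HTS format in 1536-well plates. HEK293T ELG1-luciferase reporter cells receive test compound and are incubated 16 hr at 37 °C, 5% CO2; ONE-Glo added, 30 min room temperature, then luminescence read.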
p53 reactivation – qHTS assay for re-activators of p53 using a Luc reporter. H1299 p53-A138V BP100-luciferase reporter, luminescence, 24 h. Potency, µM (titrated, usually from 92.2 µM), for the others: at the top dose activity change, positive = activation, hits mostly activators. 320,000 compounds, 0.063% hits. AID 504706, 2011; note: % of control where 0% means no effect; nearly all actives have a fitted effect of over 45% in size
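p53-null H1299 cells stably carrying temperature-sensitive p53-A138V and a BP100-luciferase reporter were pinned with compounds (4-point, 1:5 series) and held 24 hrs at 37 deg C. Luminescence was read 10 min after detection reagent.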
NPC1 prom act – qHTS Assay for NPC1 Promoter Activators. Huh7 NPC1 promoter luciferase reporter, 24 h. Potency, µM (titrated, usually from 9.22 µM), for the others: at the top dose activation, actives largely listed as activators. 320,000 compounds, 2.4% hits. AID 485313, 2010; note: % of control where 0% means no effect; nearly all actives have a fitted effect of over 60% in size
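Luminescence read-out of NPC1 promoter-driven luciferase in stably transfected Huh7 cells; compounds delivered in DMSO and left 24 h at 37C, 5% CO2, qHTS titration format.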
FLuc modulator – qHTS profiling assay for firefly luciferase inhibitor/activator using purifed enzyme and Km concentrations of substrates (counterscreen for miR-21 project) | purified FLuc, Km substrates, luminescence inhibition | Potency, µM (series often up to 57.5 µM), for inactives: at the top dose activity change, negative = inhibition, actives largely listed as inhibitors | 360,000 compounds, 6.9% hits;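 note: plate controls were vehicle for no effect and reference inhibitor for full effect; nearly all actives have a fitted effect of over 55% in size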
Target sequence (P08659 whole entry, looked up): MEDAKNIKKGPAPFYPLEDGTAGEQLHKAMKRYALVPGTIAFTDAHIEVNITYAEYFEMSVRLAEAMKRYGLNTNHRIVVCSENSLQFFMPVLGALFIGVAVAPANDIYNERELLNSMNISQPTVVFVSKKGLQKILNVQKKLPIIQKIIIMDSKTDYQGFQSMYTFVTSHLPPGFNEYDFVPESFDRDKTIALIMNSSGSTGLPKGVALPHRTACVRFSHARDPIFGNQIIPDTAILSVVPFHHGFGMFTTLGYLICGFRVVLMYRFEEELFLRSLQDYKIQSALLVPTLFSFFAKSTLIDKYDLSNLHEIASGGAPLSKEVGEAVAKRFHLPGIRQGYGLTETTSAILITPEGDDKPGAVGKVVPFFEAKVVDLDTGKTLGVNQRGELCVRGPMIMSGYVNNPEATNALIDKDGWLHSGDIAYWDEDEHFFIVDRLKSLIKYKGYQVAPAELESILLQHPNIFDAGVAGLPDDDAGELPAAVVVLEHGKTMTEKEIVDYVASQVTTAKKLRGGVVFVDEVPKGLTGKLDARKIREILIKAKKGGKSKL
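Purified P. pyralis luciferase, 10 nM final, with Km-level 10 uM D-luciferin and 10 uM ATP in 50 mM Tris acetate pH 7.5, 10 mM Mg acetate, 0.01% Tween-20, 0.05% BSA; 6-point qHTS titration about 60 µM downward; luminescence read.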
Rab9 promoter act – qHTS Assay for Rab9 Promoter Activators; Huh7 Rab9 promoter-luciferase reporter, luminescence, 24 h; Potency, µM (top dose mostly 9.22 µM), without a hit: at the top dose activation, negative = inhibition, actives largely listed as activators; 320,000 compounds, 2.8% hits; AID 485297, 2010; note: % of control where 0% means no effect; nearly all actives have a fitted effect of over 60% in size
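Cells were plated at 1500 per well in reduced-serum medium with 10% FBS and left 2 h. Compound in DMSO was then added for 24 h at 37 °C. Reporter signal was read by luminescence after 10 min with luciferase detection reagent.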
Numbers without * were called inactive; ? = inconclusive; / = not tested or not shown; [ ] = remark or other dose. Calls come from the whole dose curve; as a rule, active = well fitted curve in the direction sought with a large enough effect; inconclusive = small, poorly fitted or top-dose-only effect, or another doubt; inactive = no such curve, though single readings can be large; an effect the other way counts as inactive or inconclusive. Potency is the fitted concentration of half-maximal effect.

SMILES	SMN2 splice enh	ELG1 genotoxic	p53 reactivation	NPC1 prom act	FLuc modulator	Rab9 promoter act
CCOC(=O)C1=C(c2ccccc2)NC(N)=NC1c1ccc(OCc2ccc(Cl)cc2)c(OC)c1 (stereo unspecified)	/	-5.1%	-12.4%	0.6%	13.5µM*	1.7%
O=C(NCCCN1CCN(c2ccc(F)cc2)CC1)Nc1ccc(Cl)cc1	-15.3%	/	/	/	-15.5%	/
COc1ccccc1C(=O)NNC(=O)c1ccc2ccccc2c1	/	8.6%	14.7%	0.8%	12µM*	5.2%
O=C(Nc1cccc(Cl)c1)Nc1cccc(C(=O)O)c1	/	-2.0%	-7.1%	0.316µM*	0.477µM*	0.355µM*
Cc1ccc(C)c(NC(=O)N2CCN(C(=O)c3nsc4ccccc34)CC2)c1	/	/	/	/	0.3%	/
COc1cc(C2Nc3ccc4ncccc4c3C3=C2C(=O)CC(C)(C)C3)cc(OC)c1O (stereo unspecified)	28.2µM*	?	-6.1%	-1.0%	-1.9%	-11.1%
CSc1ccc(CCNC(=O)C2CCN(c3ncnc4c3nc3n4CCCCC3)CC2)cc1	/	/	/	/	-15.2%	/
Cc1nn(-c2ccccc2)cc1C(=S)Nc1ccccc1	23.0%	10.5%	?	?	12µM*	?
Cc1cc(C)cc(COc2ccc3c(C)c(CC(=O)O)c(=O)oc3c2C)c1	/	0.6%	20.5%	1.1%	?	-2.8%
CC(=O)c1cccc(NC(=O)c2ccc(-n3c(C)nnc3C)cc2)c1	/	/	/	/	-4.7%	/
Cc1c(NC(=O)c2ccc(NC(=O)C3CC3)cc2)cccc1C(=O)O	/	-1.8%	-25.2%	-0.4%	15.1µM*	7.0%
CCN(c1ccc(OC)cc1)S(=O)(=O)c1ccc2[nH]c3c(c2c1)CCCCC3	/	/	/	/	-7.4%	/
COc1ccc(NC(=O)c2cc(-c3ccccc3)on2)cc1	/	11.5%	/	1.4%	?	1.9%
COc1ccc(NC(=O)CC2Oc3ccc(C)cc3NC2=O)cc1Cl (stereo unspecified)	4.0%	/	/	/	-6.1%	/
O=C(O)/C=C/C(=O)Nc1ccc(C(=O)c2ccccc2)cc1	/	-2.2%	-1.1%	-4.4%	3.0%	-1.3%
Cc1cc2oc(C(=O)Nc3nonc3C)c(C)c2cc1C	/	10.3µM*	?	1.12µM*	2.39µM*	3.98µM*
Nc1c(C(=O)Nc2ccc(C(F)(F)F)cc2)sc2nc(-c3cccs3)ccc12	-5.5%	/	/	/	-7.7%	/
COc1ccc2nc(NC(=O)C3CCCO3)sc2c1 (stereo unspecified)	/	?	1.1%	1.12µM*	9.53µM*	?
Cc1nc(Nc2ccc(S(N)(=O)=O)cc2)sc1C(=O)Nc1ccccc1	-5.9%	-4.3%	1.6%	-5.0%	-0.8%	-1.0%
Cc1ccccc1-c1cc(C(=O)N2CCCC2)c2ccccc2n1	/	-2.2%	/	1.0%	5.9%	0.6%
O=C(NC(c1cccnc1)C(F)(F)F)c1cc(COc2ccc3c(c2)CCCC3)on1 (stereo unspecified)	/	12.0%	4.2%	-3.2%	15.1µM*	6.2%
Cc1[nH]nc(Nc2ccc(C(C)C)cc2)c1[N+](=O)[O-]	/	?	?	3.55µM*	9.53µM*	3.55µM*
CCOC(=O)C1CCCN(S(=O)(=O)c2ccc3c(c2)CCN3C(=O)CC)C1 (stereo unspecified)	-22.3%	/	/	/	5.5%	/
O=c1oc2ccc3ccccc3c2cc1-c1nnc(Nc2cccc(C(F)(F)F)c2)s1	14.0%	/	/	/	-3.1%	/
CC(=O)NNc1ncnc2c1cnn2-c1ccc(C)c(C)c1	22.2%	?	10.5%	10.7%	?	20.2%
SMILES	SMN2 splice enh	ELG1 genotoxic	p53 reactivation	NPC1 prom act	FLuc modulator	Rab9 promoter act
CCc1nnc(NS(=O)(=O)c2ccc(N=Cc3c(C)[nH]n(-c4ccc(C)c(C)c4)c3=O)cc2)s1	?	6.8%	15.0%	-1.2%	15.1µM*	-1.6%
COc1cccc(NC(=O)Nc2nnc(N3C(C)CCCC3C)s2)c1 (stereo unspecified)	/	-5.3%	4.1%	28.6%	21.3µM*	22.7%
COc1ccc(-c2cc3ccc(OCc4nn[nH]n4)cc3oc2=O)cc1OC	15.4%	2.3%	7.2%	-1.1%	15.1µM*	-6.7%
CCc1c(C)sc2c1CCN(C(=O)Nc1cc(C)ccc1OC)C2c1ccc(F)cc1 (stereo unspecified)	/	/	/	/	1.7%	/
Cc1cccc(-c2nc3cc(NC(=O)C4CCCO4)ccc3o2)c1 (stereo unspecified)	1µM*	1.16µM*	?	0.316µM*	0.849µM*	0.282µM*
N#CC(=C1CCCC1)c1nc(-c2ccccc2O)cs1	?	3.66µM*	?	2.82µM*	1.35µM*	3.55µM*
N#Cc1ccc2c(c1)N(CCCN1CCC(O)CC1)c1ccccc1S2	-21.9%	/	/	/	/	/
Cc1cc(Cl)c(S(=O)(=O)Nc2cccc(O)c2)cc1OCC(N)=O	3.98µM*	2.5%	-14.5%	-2.4%	0.8%	-1.7%
COc1cccc(Nc2nc(-c3ccc(O)cc3)cs2)c1	0.5%	?	?	?	15.1µM*	9.7%
O=c1oc2cc(O)ccc2cc1-c1ccccc1	/	?	?	?	23.9µM*	4.5%
O=C(N/N=C/c1ccc[nH]1)c1cc(-c2cccs2)nc2ccccc12	1.0%	-15.1%	-3.5%	-5.1%	15.1µM*	-1.3%
Cc1cc(C(=O)COC(=O)c2ccc[nH]c2=O)c(C)n1C1CC1	?	?	?	?	4.78µM*	3.55µM*
COc1cc(/C=C(\C#N)c2ccccn2)ccc1OCc1ccccc1	17.7%	2.7%	19.3%	3.0%	?	12.4%
Cc1ccc2c(c1)c1c(c(=O)n(-c3ccccc3)c(=O)n1Cc1ccccc1C)n2C	/	/	/	/	-5.0%	/
COc1ccc2c(c1)c1c(c(=O)n(-c3ccccc3C)c(=O)n1C)n2C	/	/	/	/	-6.2%	/
CCN(CC)c1ccc(O)c(C=Nc2ccc(C)c(C)c2)c1	4.7%	?	13.6%	26.1%	3.38µM*	?
Cc1ccc(C2CCN(C(=O)Nc3ccccc3)C2)cc1 (stereo unspecified)	?	?	?	4.47µM*	12µM*	3.98µM*
N.N.O=C(O)C1(C(=O)O)CCC1.[Pt]	-5.7%	/	/	/	/	/
O=C(N/N=C/c1ccc(O)c(Br)c1)c1cc2c(ccc3ccccc32)o1	/	-3.1%	-4.4%	-1.3%	?	0.7%
Brc1ccc(-c2csc(-c3c[nH]c4ccccc34)n2)cc1	?	10.2%	44.7µM*	?	21.3µM*	9.3%
CN(C)S(=O)(=O)c1ccc(NC(=O)N2CCN(c3ccccc3Cl)CC2)cc1	-48.2%	-7.9%	-7.0%	-1.1%	5.2%	-2.1%
Cc1cc2ncn(/N=C/c3cccnc3)c2cc1C	-14.0%	4.8%	-14.1%	-3.0%	?	-9.1%
Cc1ccc(C(=O)C=CNNC(=O)c2ccccc2)cc1	/	-1.2%	/	11.9%	23.9µM*	9.1%
COC(=O)CC1Oc2ccc(Cl)cc2-n2cc(-c3ccc(C)cc3)nc21 (stereo unspecified)	0.9%	/	/	/	-7.4%	/

High-throughput results as filed in PubChem BioAssay.
